CBX7 AlphaScr = blocks human CBX7 binding to H3K27me3 peptide; O95931; AlphaScreen His6-CBX7 / biotin-H3K27me3 peptide binding; active compounds read low; normalised signal (fraction of DMSO) (no concentration beside the values); actives 1.1% (n = 66,000); AID 1224903; in the data active = normalised signal below about 0.5
Target sequence (O95931 whole entry, looked up): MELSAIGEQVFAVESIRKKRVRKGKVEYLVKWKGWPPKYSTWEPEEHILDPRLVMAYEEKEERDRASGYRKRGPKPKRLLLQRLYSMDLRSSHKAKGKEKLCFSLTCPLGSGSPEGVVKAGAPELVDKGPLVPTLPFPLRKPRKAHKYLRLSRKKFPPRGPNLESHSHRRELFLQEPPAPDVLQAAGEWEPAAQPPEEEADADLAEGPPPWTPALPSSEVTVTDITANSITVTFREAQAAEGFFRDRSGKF
* hit, by the source's call; ! = a repeat was not active. Only a selection was taken, and hits are over-represented in it overall.

SMILES	CBX7 AlphaScr
CCOC(=O)c1cnc2cc(C(F)(F)F)ccc2c1N1CCN(c2ccccc2OC)CC1	0.86
O=C1c2ccccc2C(Nc2ccc(Br)cc2)N1c1cccnc1 (stereo unspecified)	1
NC(=O)C1(N2CCCCC2)CCN(c2nc3ccccc3c(=O)n2Cc2ccccc2)CC1	1.2
Cc1ccc(OCC(=O)Nc2c(C(=O)c3ccc(F)cc3)oc3ccccc23)cc1	1
Cc1ccc2sc(-c3ccc(NCc4ccc(OCc5ccc(Cl)cc5)cc4)cc3)nc2c1	1.1
Cc1ccc(Nc2nc(-c3ccc(-c4ccccc4)cc3)cs2)cc1Cl	0.88
CCOc1ccccc1NC(=O)CSc1nccn1-c1cccc(Cl)c1	0.29*
Cc1cccc(NC(=O)CSc2nnc(CNC(=O)COc3ccc(Cl)cc3)o2)c1	1
O=C(Cn1nc(-c2ccccc2)c2cc(Cl)ccc21)NCC1CCCO1 (stereo unspecified)	0.97
COc1ccc(-n2c(-c3ccc(C)cc3)cc3c2CC(C)(C)CC3=O)c(OC)c1	0.27*
Cc1ccc(NC(=O)CSc2nccn2-c2ccc(F)cc2)cc1Cl	0.82
Cc1cccnc1NC(c1ccccc1)c1ccc2cccnc2c1O (stereo unspecified)	0.032*
O=C(CCC1CC(=O)Nc2ccccc21)NCCC1=CCCCC1 (stereo unspecified)	1
CSCC[C@@H](C(=O)Nc1cccc(F)c1)N1Cc2ccccc2C1=O	0.49*
CCOC(=O)c1[nH]cnc1C(=O)Nc1ccc(OC)cc1	0.066*
CCOC(=O)N1CCN(c2c(NCCCN3CCN(CC)CC3)c(=O)c2=O)CC1	0.99
COCCOc1cc([N+](=O)[O-])cc2c1C(=O)Nc1ccccc1O2	0.65
CCCn1c(=O)c(C(=O)NCc2cccnc2)c(O)c2ccccc21	0.96
COc1ccc(Nc2c(-c3ccccn3)nc3ccc(Cl)cn23)cc1	0.72
CCCCNC(=O)CN1C(=O)COc2ccc(S(=O)(=O)N3CC(C)CC(C)C3)cc21 (stereo unspecified)	1
COc1ccc(-n2ccnc2SCC(=O)Nc2ccccc2OC)cc1	0.66
COc1ccc(C)cc1NC(=O)c1cc2c(-c3ccc(OC)c(OC)c3)nn(C)c2s1	0.98
Cc1ccc(-c2nnc(Nc3ccc(O)cc3)c3ccccc23)cc1S(=O)(=O)NC(C)(C)C	0.67
Oc1ccc(-c2nc(-c3ccccc3)c(-c3cccs3)[nH]2)cc1	0.47*
COc1cc2c(C(=O)N(C)c3ccccc3F)cn(CC(C)C)c(=O)c2cc1OC	0.95
SMILES	CBX7 AlphaScr
COc1ccc(CN(C)CCc2ccccn2)cc1	0.69
O=C(NCCCN1CCCCC1)C1CCCN(c2nnc(-n3cccc3)s2)C1 (stereo unspecified)	0.99
O=C(c1cnc(N2CCN(c3ncccn3)CC2)c2ccccc12)N1CCN(c2ccccn2)CC1	1
Cc1ccc2nc(-c3cccnc3)c(Nc3ccc4c(c3)OCCO4)n2c1	1
COc1ccc(-c2nc(Cc3ccccc3Cl)no2)c(OC)c1	1.2
O=[N+]([O-])c1ccc(-c2cn(-c3ccccc3NCc3ccccc3)cn2)o1	0.48*
COC(=O)c1c[nH]n2c(NC3CCCCC3)c(-c3ccc(C)cc3)nc12	0.82
COc1cccc(Nc2nc(-c3ccc(C)cc3)cs2)c1	0.67
COCCNC(=O)C1CC(=O)N(Cc2ccc(OC)cc2)C1 (stereo unspecified)	1.1
COc1cccc(-c2nc(-c3ccccc3)c(-c3cc([N+](=O)[O-])ccc3C)[nH]2)c1	0.47*
COc1ccc(CSc2cccc3cccnc23)cc1[N+](=O)[O-]	0.85
Cc1ccn2c(Nc3ccccc3C)c(-c3ccccn3)nc2c1	0.0084*
COc1ccc(C(=O)Nc2nnc(-c3ccccc3)o2)cc1OC	0.61
Cc1cccc(-c2nc(CSCC(=O)NC3CCCCC3)c(C)o2)c1	1.1
CCOC(=O)c1cnc2ccc(OCC)cc2c1Nc1ccc2c(c1)OCO2	0.42*
COc1ccc(-c2nc(-c3ccccc3)c(-c3cccs3)[nH]2)cc1O	0.88
COCCNS(=O)(=O)c1ccc2c(c1)CCN2C(=O)CCC(=O)O	0.91
COCCn1c(=O)[nH]c2cc(C(=O)N3CCN(c4cccc(C)c4)C(C)C3)ccc2c1=O (stereo unspecified)	1
COc1ccc(NC2c3ccccc3C(=O)N2c2ccc(Cl)cc2)cc1 (stereo unspecified)	0.42*
Cc1cc2cc(CCNC(=O)c3ccc(C(C)(C)C)cc3)c(=O)[nH]c2cc1C	1
Cc1ccc2[nH]c(C)c(CCNS(=O)(=O)c3ccc4c(c3)CCN4S(C)(=O)=O)c2c1	0.93
Cc1ccc(S(=O)(=O)Nc2ccc3c(c2)ncn3C(C)(C)C)cc1	0.89
CC1CN(S(=O)(=O)c2ccc(C(=O)Nc3nnc(C4CC4)o3)cc2)CC(C)O1 (stereo unspecified)	0.64
O=C(Nc1nc(-c2ccncc2)cs1)c1ccc(S(=O)(=O)N2CCOCC2)cc1	0.97
Ic1ccc(-c2csc(Nc3ccc4ccccc4c3)n2)cc1	0.88
SMILES	CBX7 AlphaScr
CCOc1ccc(C2CC(=O)NC3=C2C(=O)CC(C)(C)C3)cc1Cl (stereo unspecified)	0.98
CCc1nc(C)ccc1OCC(=O)NCCCN(C)C	0.48*
CCCN1CCN(c2cc(C)nc3c(-c4ccc(Cl)cc4)c(C)nn23)CC1	1.1
COc1cc2ccccc2cc1C(=O)Nc1ccc(-c2nc3ccccc3s2)cc1	1.3
COCCN(CCOC)S(=O)(=O)c1ccc(C(=O)Nc2nc(-c3ccncc3)cs2)cc1	1
COc1cccc(-n2ccnc2SCC(=O)Nc2nnc(C)s2)c1	0.96
CCC(=O)N1c2ccc(S(=O)(=O)NCc3ccc(OC)cc3)cc2CC1C (stereo unspecified)	0.83
CC(NS(=O)(=O)c1ccc(F)cc1)C(c1cccs1)N1CCN(c2ccccc2)CC1 (stereo unspecified)	0.86
CCOc1ccc(NC(=O)C2=CCN(S(=O)(=O)c3ccc(C)cc3)CC2)cc1	1.1
CC(C)Cc1ccc(-c2csc(Nc3ccc4c(c3)OCO4)n2)cc1	0.19*!
Cc1cc(N2CCCC2)nc2ccc(NC(=O)CCC(=O)N(C)C3CCCCC3)cc12	0.97
Cc1[nH]nc2c1C(c1ccccc1)N(c1nccs1)C2=O (stereo unspecified)	0.87
Cc1cccc2c(C(=O)O)cc(-c3ccc4c(c3)OCCO4)nc12	1.1
COc1ccc(NC(=O)CSc2nccn2-c2ccc(OC)cc2)cc1	0.86
CC(NC(=O)c1cccc(F)c1)C(c1cccs1)N1CCN(c2ccccc2F)CC1 (stereo unspecified)	0.88
O=C(Nc1ccc(-c2noc(CCc3ccccc3)n2)cc1)c1ccncc1	1.1
O=C(Nc1cccc(-c2cn3ccccc3n2)c1)c1ccncc1	1
CCOc1ccc(N2C(=O)CC(NCCc3ccccn3)C2=O)cc1 (stereo unspecified)	0.86
O=C(O)c1c[nH]c2ccc(S(=O)(=O)NCCCN3CCCC3=O)cc2c1=O	0.5*
CCOCCn1cnc2sc(C(=O)Nc3ccc(F)cc3F)c(C)c2c1=O	1.1
CCCOc1ccc(C(=O)Nc2ccc(-c3nc4cc(CC)ccc4o3)cc2)cc1	1.1
NC(=O)c1nnn(-c2nonc2N)c1CSc1nc2ccccc2o1	0.73
CCOc1ccc(-c2nc(SCC(=O)Nc3nccs3)c(-c3ccccc3)[nH]2)cc1OC	0.96
CCOC(=O)CNS(=O)(=O)c1ccc2[nH]cc(C(=O)O)c(=O)c2c1	0.71
CCc1ccc(-c2nc(CSCC(=O)NCc3cccs3)c(C)o2)cc1	0.61
CCOC(=O)c1ccc(N2C(=O)C(Oc3ccc(Cl)cc3)C2c2ccccc2OC)cc1 (stereo unspecified)	1.1

Compound activity: PubChem, Bradner/Qi Labs at DFCI
